# Hit rate of the full screen: of about 360,000 compounds, about 3,000 (0.83%) were called active. The sample holds actives, similar compounds and a random draw of the others, so the mix is not that of the screen. A number with no mark means an inactive call. Cut-off read from the data, not from the text of the source: active = inhibition above about 38%; inactive = the rest.
# Target: G-protein coupled receptor 183 (Homo sapiens) (UniProt P32249)
# Test: blockers of oxysterol-driven EBI2 arrestin signaling – cell-based, luminescence, 7a,25-OHC stimulation, uHTS, primary screen (AID 651636);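 note: enzyme fragment complementation signal reports receptor beta-arrestin coupling in cells; 0% = agonist plus DMSO wells and 100% = wells without agonist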
# Settings: EBI2 beta-arrestin recruitment, 7a,25-OHC stimulated, at 5 µM, stronger effect = higher value
# Sequence of G-protein coupled receptor 183 (Homo sapiens) (P32249 whole entry, looked up, the tested form may be a part): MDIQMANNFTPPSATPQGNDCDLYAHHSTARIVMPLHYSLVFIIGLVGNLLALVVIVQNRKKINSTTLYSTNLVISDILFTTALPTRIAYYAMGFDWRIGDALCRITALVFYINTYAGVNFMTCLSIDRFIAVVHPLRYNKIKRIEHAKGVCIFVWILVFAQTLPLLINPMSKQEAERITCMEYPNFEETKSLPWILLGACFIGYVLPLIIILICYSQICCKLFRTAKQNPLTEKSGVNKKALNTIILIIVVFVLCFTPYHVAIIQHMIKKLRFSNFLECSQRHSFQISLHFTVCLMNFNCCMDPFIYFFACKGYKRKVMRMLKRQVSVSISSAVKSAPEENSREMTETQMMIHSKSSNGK
row,SMILES,inhibition
1,COc1ccc(C(=O)CC(=O)c2ccc(C)cc2)c(O)c1,-3.66%
2,CCn1c(C)c(C)c2cc(C(=O)N3CCN(c4cccc(C)c4C)CC3)ccc21,15.1%
3,CS(=O)(=O)N1CCc2nc(-c3ccccc3)sc2C1,1.2%
4,CCCCN=C1C([N+](=O)[O-])=CC=C2C1=NC1(CCCCC1)N2O,68.4% (active)
5,O=C(c1cc2cc(F)ccc2[nH]1)N1CCN(c2ccc(F)cc2)CC1,71.3% (active)
6,Cc1ccc(S(=O)(=O)NC2(C(F)(F)F)NC(=O)N(CCc3ccccc3)C2=O)cc1 (stereo not drawn),-2.6%
7,CCOC(=O)c1cccc(NC(=O)CN(c2ccc(C)cc2)S(=O)(=O)c2c(C)noc2C)c1,15.3%
8,O=C(NCc1ccc(F)cc1)c1cc(C2CCCCN2C(=O)C2CCCCC2)on1 (stereo not drawn),13.6%
9,O=C(C[C@H]1CC[C@@H](NC(=O)c2ccncc2)[C@@H](CO)O1)NCC1CC1,-1.01%
10,CC(CNc1ccc([N+](=O)[O-])cc1)NC(=O)c1ccccc1Br (stereo not drawn),28.5%
11,COC(=O)c1ccc(CN(c2ccccc2OC)S(=O)(=O)c2cccs2)o1,7.2%
12,COc1ccccc1CC1(C)C(=O)Nc2ccc(OC(F)(F)F)cc21 (stereo not drawn),3.59%
13,Cc1ccc([N+](=O)[O-])cc1S(=O)(=O)N1CCCN(C)CC1,-7.92%
14,CCOC(=O)[C@]12CCCC=C1N(CCC1=CCCCC1)C(=O)[C@H](CC(=O)N1CCN(C(=O)c3ccco3)CC1)C2,-0.759%
15,O=C(CCc1ccccc1)NNC(=O)COc1ccc(Cl)cc1,38.4% (active)
16,CCC1NC(=O)c2cccnc2-n2c1nc1ccc(C)cc1c2=O (stereo not drawn),-1.36%
17,CC(=O)NC1=NN(C(C)=O)C(C)(CCS(=O)(=O)c2ccc(Cl)c(Cl)c2)S1 (stereo not drawn),-4.01%
18,O=C(NNc1c2ccccc2nc2ccccc12)c1cc2ccccc2cc1O,44.6% (active)
19,CCCc1cc(=O)[nH]c(SCC(=O)N2CCN(S(=O)(=O)c3ccc(C)cc3C)CC2)n1,-2.8%
20,COc1ccc2cc(C3=CC(=O)C[C@H](c4ccc5c(c4)OCO5)C3)ccc2c1,71.7% (active)

row,SMILES,inhibition
1,Cc1ccc(NC(=O)C2CCC(C(C)(C)C)CC2)cc1S(=O)(=O)N1CCOCC1 (stereo not drawn),-1.74%
2,CCCCNC(=S)N/N=C1\CCCCc2ccccc21,6.96%
3,Cc1[nH]nc(SCC(=O)NCC(C)C)c1[N+](=O)[O-],-0.06%
4,CC(C)c1cc(Cn2c3ccccc3c(=O)n2C(C)Cn2cc(C3CC3)nn2)on1 (stereo not drawn),-7.98%
5,CCC1([N+](=O)[O-])COC(c2ccc(C(C)C)cc2)OC1 (stereo not drawn),-3.46%
6,Cc1cccn2c(=O)c(/C=C(\C#N)S(=O)(=O)c3ccc(Cl)cc3)c(N3CCC(C(N)=O)CC3)nc12,-5.33%
7,CCc1ccc(Nc2ncc3c(n2)CC(c2ccco2)CC3=O)cc1 (stereo not drawn),14.2%
8,N#C/C(=C\c1ccccc1)c1n[nH]c(Cn2cncn2)n1,-5.28%
9,C/C=C/C=C/C(=O)OCC(=O)Nc1ccc(Cl)cc1,1.78%
10,O=C(CN1C(=O)NC2(CCCCC2)C1=O)N1CCN(C(=O)c2cccs2)CC1,-15.2%
11,COc1ccccc1C(c1nnnn1C(C)(C)C)N1CCN(Cc2ccccc2)CC1 (stereo not drawn),-27.6%
12,CC1(C)Oc2ccc(C(=O)N3CCOCC3)cc2N(CC(=O)Nc2ccccc2)C1=O,1.64%
13,CSc1nnc(CNC(=O)c2ccccc2)n1-c1ccc(F)cc1,-8.06%
14,COc1ccccc1CCNC(=O)C1CCN(C(=O)/C=C/c2ccccc2)CC1,86.2% (active)
15,O=C(/C=C/c1ccc(Cl)cc1)N1CCN(c2ccccc2[N+](=O)[O-])CC1,93.1% (active)
16,COC(=O)c1ccc(NC(=O)CSc2nnc(Cc3cccn3C)n2-c2ccc(F)cc2)cc1,-2.09%
17,CCOC(=O)N1CCN(C(=O)COc2ccc(Br)cc2)CC1,89% (active)
18,Cc1ccc(OCCNC(=O)CCNS(=O)(=O)c2ccc(Br)cc2)cc1,45.9% (active)
19,Cc1c(NC(=O)C(C)OC(=O)c2cc3c4ccccc4n(C)c3s2)c(=O)n(-c2ccccc2)n1C (stereo not drawn),-12.7%
20,CC1CCCCC1NC(=O)/C(C#N)=C/C=C/c1ccccc1[N+](=O)[O-] (stereo not drawn),8.62%

row,SMILES,inhibition
1,O=C(O)C1CC=CCC1C(=O)NCCc1ccccc1 (stereo not drawn),-5.64%
2,CC(C)Oc1ccc(C(=O)NC(C)(C)CO)cc1,-14.5%
3,COc1ccc([C@H]2CC(=O)C=C(/C=C/c3ccc(Cl)cc3)C2)cc1,44.1% (active)
4,O=S(=O)(c1ccc(Cl)s1)N1CCC2(CC1)OCCO2,1.76%
5,O=C(CCCC(=O)N(CC(=O)NC1CCCC1)Cc1ccccc1Cl)Nc1ccccn1,-4.48%
6,N#CC(=C1SC=CS1)c1nc(-c2ccccc2)cs1,-66.2%
7,O=C(/C=C/c1ccc(OCc2c(F)cccc2Cl)cc1)N1CCOCC1,7.94%
8,CCOC(=O)N1CCN(C(=O)C[C@@H]2C[C@@]3(C(=O)OC)CC(C)(C)CC=C3N(Cc3ccco3)C2=O)CC1,3.44%
9,CCOC(=O)N1CCN(C(=O)CSc2ccc(Cl)cc2)CC1,84.7% (active)
10,CC(C)OC(=O)CN1C(=O)C(=O)c2ccccc21,54.2% (active)
11,N#CCCCn1c(O)c(N=NC(=O)C(O)c2ccccc2)c2ccccc21 (stereo not drawn),10.8%
12,COC(=O)C1CCN(C(=O)NC2CC(=O)N(c3ccc4c(c3)OCCO4)C2)CC1 (stereo not drawn),8.78%
13,CCNc1nc(NC(C)C)nc(OCCOC(=O)c2ccccc2)n1,-0.581%
14,CSc1ccc(Cl)c(C(=O)OCC(=O)N2CCNC2=O)c1,5.05%
15,Cc1ccc(S(=O)(=O)N2CC3C(=O)C[C@@H](c4ccccc4Cl)N(S(=O)(=O)c4ccc(C)cc4)C3CC2c2ccccc2)cc1 (stereo partly drawn),17%
16,CC1CC(C)CN(CCCNC(=O)Cn2ncc3c([nH]c4ccccc43)c2=O)C1 (stereo not drawn),5.19%
17,O=C(/C=C/c1cccc([N+](=O)[O-])c1)OCC(=O)N1CCOCC1,1.92%
18,Cc1ccc(C(=O)N2CCCc3ccccc32)c(Cl)c1,10.8%

# Reference: PubChem BioAssay AID651636 (Sanford-Burnham Center for Chemical Genomics, 2012)
